Measurements reported in PubChem BioAssay AID602282 (Johns Hopkins Ion Channel Center, 2012).
Screen size: about 1,100 compounds; about 1,000 (91%) were called active.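 The calls were made as follows: active = inhibition above 3 SD of the buffer control wells (cut at about 41% in these data); inactive = the rest.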 The set was probably picked from earlier hits. A selection follows.

Assay: reduced carbachol calcium response, RGS4-induced M3R cells, confirmation, RGS4 activator project, cell-based, HEK293 M3R/RGS4 inducible, calcium flux, duplicate (AID 602282);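 also: signal is the integrated peak-minus-minimum Fluo4 fluorescence over baseline ratio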
Conditions: carbachol calcium flux Fluo4, at 10 µM, active compounds read high

Row | Structure (SMILES) | inhibition
1 | C=CC12CN(C)[C@@H]3C4CO[C@H](C[C@H]41)[C@]1(C(=O)Nc4ccccc41)[C@@H]32 (some centres not stated) | 84% (active)
2 | CC(C)Oc1cccc(C(=O)C2CCCN(C3CCOCC3)C2)c1 (configuration not stated) | 42.5% (active)
